PubChem BioAssay (NCI)
Compounds without any hit were thinned out: in the full panel of roughly 83,000, 20% have a hit.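 Step 1: grow cells in 96-well plates. Step 2: add test compound at a single concentration. Step 3: incubate 48 h. Step 4: record percent growth.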 A number with no mark means an inactive call. Calls of active or inactive are those of the source. The calls were made as follows: active = growth percent below 10; inactive = the rest.

Test system: T-47D breast
Experiment: NCI-60 one-dose screen, 48 h (100 = growth as untreated, 0 = no growth, -100 = all killed)
Details: 10 µM unless noted

Row | SMILES | growth
1 | Cc1cc(N2CCCC2)nc(NC2CCCC(Nc3ccnc4cc(Cl)ccc34)C2)n1 (stereo not drawn) | -35.1% (active)
2 | CN(C)c1ccc(N=Nc2ccc(Br)cn2)c(O)c1 | 30.2%
3 | COc1ccc(-c2cc(NC(=O)Nc3ccc4ncsc4c3)no2)cc1 | 86.6%
4 | O=[N+]([O-])c1ccc2c(c1)Cc1cc(F)ccc1-2 | 94.4%
5 | COc1ccc2[nH]cc(-c3noc(C(=O)c4cn(C)c5ccc(F)cc45)n3)c2c1 | 83.8%
6 | CCOC(=O)c1csc(NC(=O)COc2cccc(/C=C3\CSc4ccccc4C3=O)c2)n1 | 73.8%
7 | O=C(N=Nc1c(O)[nH]c2ccc(Br)cc12)c1cc(-c2ccccc2)on1 | 101%
8 | CC1CCNC(C)C1 (stereo not drawn) | 104%
9 | CC(O)CN(CC(C)O)c1ccc2c(c1)Cc1cc([N+](=O)[O-])ccc1-2 (stereo not drawn) | 109%
10 | Nc1nc2ccc3[nH]ncc3c2c2c1CCCC2 | 11%
11 | N#CN1CC[C@H](C(=O)Nc2cc3cc(C(N)=O)ccc3cn2)C1 | -21.6% (active)
12 | C=CC(=O)Nc1cccc(-c2nc(SC)nc(NCCN3CCOCC3)c2C#N)c1 | 93%
13 | CC(=O)OCCC/C(=C/c1cc2ccccc2c2ccccc12)[N+](=O)[O-] | -66.7% (active)
14 | NC(CSC(c1ccccc1)(c1ccccc1)c1ccc(Cl)cc1)C(=O)O (stereo not drawn) | 23.7%
15 | Cc1ccccc1COc1ccc(-c2ccnn2-c2ccc(Cl)cc2)cc1 | 65.4%
16 | COc1ccc(-c2cc(=O)c3c(OC)c4ccoc4cc3o2)cc1 | 87.2%
17 | CSc1nc(Nc2cccc(NC(=O)CCl)c2)c(C#N)c(-c2cccc([N+](=O)[O-])c2)n1 | 12.2%
18 | CC(C)(C)c1cc(/C=N\NC(=O)/C=C/C=C/c2ccc3c(c2)OCO3)c(O)c(C(C)(C)C)c1 | 35%
19 | CCOc1cc2ncc(C#N)c(Nc3ccc(OCc4cccc(F)c4)c(Cl)c3)c2cc1NC(=O)CC1CCSS1 (stereo not drawn) | -0.0513% (active)
20 | COc1ccc(-c2cc(Nc3ccnc(N4CCOCC4)n3)on2)cc1 | 55.1%

Row | SMILES | growth
21 | COC(=O)[C@]12CCC(C)(C)C[C@H]1[C@H]1C(=O)C[C@@H]3[C@@]4(C)c5c([nH]c6ccccc6c5=O)C(C)(C)[C@@H]4CC[C@@]3(C)[C@]1(C)CC2 | 52.6%
22 | CN(C)CCCNc1c2ccccc2nc2ccccc12 | 68.5%
23 | O=C1NC(=S)N[C@H]1CC(=O)n1cnc2ccccc21 | 99.6%
24 | Cc1ccc2oc(=O)cc(C3c4ccc([nH]4)C(c4cc(=O)oc5ccc(C)cc45)c4ccc([nH]4)C(c4cc(=O)oc5ccc(C)cc45)c4ccc([nH]4)C(c4cc(=O)oc5ccc(C)cc45)c4ccc3[nH]4)c2c1 (stereo not drawn) | -28.5% (active)
25 | CSc1ccc(-c2n[nH]nc2-c2cc3ccccc3s2)cc1 | 44.9%
26 | COC(=O)c1ccc(NC(=O)c2ccc(-c3cccc([N+](=O)[O-])c3)o2)cc1 | 96.4%
27 | O=C(N=Nc1c(O)[nH]c2ccccc12)c1cc(-c2ccccc2)on1 | 97.6%
28 | Cc1cc(N2CCCCC2)nc(NC2CCCC(Nc3ccnc4cc(Cl)ccc34)C2)n1 (stereo not drawn) | -58.5% (active)
29 | COc1cc(-c2nn(-c3ccc(C(=O)O)cc3)cc2C(=O)O)ccc1O | 93.2%
30 | COc1cccc(/C=N/NC(=O)c2ccccc2Nc2ccnc(C(F)(F)F)c2)c1O | 17.6%
31 | COc1cc(C(=O)Oc2ccccc2OC(=O)c2cc(OC)c(OC)c(OC)c2)cc(OC)c1OC | 102%
32 | CN1CCN(CCCOc2cccc3nc(Nc4cc(Cl)cc(Cl)c4)ccc23)CC1 | -25.3% (active)
33 | COc1cccc(/C=C2\SC(=Nc3ccc(NC(C)=O)cc3)NC2=O)c1OC | 89.2%
34 | Cc1cc(N2CCN(c3ccnc4cc(Cl)ccc34)CC2)nc(NC2CCCCC2)n1 | 7.8% (active)
35 | O=C(/C=C/C=C/c1ccc2c(c1)OCO2)N/N=C\c1ccc(O)cc1O | 23.9%
36 | N#C/C(=C\c1ccc(-c2cc(C(F)(F)F)ccc2Cl)o1)c1nc(-c2ccco2)cs1 | 80.1%
37 | CCc1nc(N)nc(N)c1C#CC(C)c1cc(-c2ccnc(C)c2)c2oc(C)nc2c1 (stereo not drawn) | 9.59% (active)
38 | O=C1Nc2c(ccc(Cl)c2Cl)/C1=C\c1cc(C(F)(F)F)cc(C(F)(F)F)c1 | -0.235% (active)
39 | COc1ccc(S(=O)(=O)N2CC3(COC3)C2)cc1NC(=O)c1[nH]c(C)c2c1CCCCC2=O | 37%

Test system: BT-549 breast
Experiment: as above
Details: 10 µM unless noted

Row | SMILES | growth
40 | Cc1cc(N2CCCC2)nc(NC2CCCC(Nc3ccnc4cc(Cl)ccc34)C2)n1 (stereo not drawn) | -57.9% (active)
41 | CN(C)c1ccc(N=Nc2ccc(Br)cn2)c(O)c1 | 38.2%
42 | COc1ccc(-c2cc(NC(=O)Nc3ccc4ncsc4c3)no2)cc1 | 106%
43 | O=[N+]([O-])c1ccc2c(c1)Cc1cc(F)ccc1-2 | 105%
44 | COc1ccc2[nH]cc(-c3noc(C(=O)c4cn(C)c5ccc(F)cc45)n3)c2c1 | 88.9%
45 | CCOC(=O)c1csc(NC(=O)COc2cccc(/C=C3\CSc4ccccc4C3=O)c2)n1 | -88% (active)
46 | O=C(N=Nc1c(O)[nH]c2ccc(Br)cc12)c1cc(-c2ccccc2)on1 | 104%
47 | CC1CCNC(C)C1 (stereo not drawn) | 105%
48 | CC(O)CN(CC(C)O)c1ccc2c(c1)Cc1cc([N+](=O)[O-])ccc1-2 (stereo not drawn) | 101%
49 | Nc1nc2ccc3[nH]ncc3c2c2c1CCCC2 | -9.88% (active)
50 | N#CN1CC[C@H](C(=O)Nc2cc3cc(C(N)=O)ccc3cn2)C1 | -5.54% (active)
51 | C=CC(=O)Nc1cccc(-c2nc(SC)nc(NCCN3CCOCC3)c2C#N)c1 | 87.7%
52 | CC(=O)OCCC/C(=C/c1cc2ccccc2c2ccccc12)[N+](=O)[O-] | -50% (active)
53 | NC(CSC(c1ccccc1)(c1ccccc1)c1ccc(Cl)cc1)C(=O)O (stereo not drawn) | 27.1%
54 | Cc1ccccc1COc1ccc(-c2ccnn2-c2ccc(Cl)cc2)cc1 | 75%
55 | COc1ccc(-c2cc(=O)c3c(OC)c4ccoc4cc3o2)cc1 | 113%
56 | CSc1nc(Nc2cccc(NC(=O)CCl)c2)c(C#N)c(-c2cccc([N+](=O)[O-])c2)n1 | 14.3%
57 | CC(C)(C)c1cc(/C=N\NC(=O)/C=C/C=C/c2ccc3c(c2)OCO3)c(O)c(C(C)(C)C)c1 | 92.9%
58 | CCOc1cc2ncc(C#N)c(Nc3ccc(OCc4cccc(F)c4)c(Cl)c3)c2cc1NC(=O)CC1CCSS1 (stereo not drawn) | 44.6%
59 | COc1ccc(-c2cc(Nc3ccnc(N4CCOCC4)n3)on2)cc1 | 57.1%

Row | SMILES | growth
60 | COC(=O)[C@]12CCC(C)(C)C[C@H]1[C@H]1C(=O)C[C@@H]3[C@@]4(C)c5c([nH]c6ccccc6c5=O)C(C)(C)[C@@H]4CC[C@@]3(C)[C@]1(C)CC2 | 76.4%
61 | CN(C)CCCNc1c2ccccc2nc2ccccc12 | 72.6%
62 | O=C1NC(=S)N[C@H]1CC(=O)n1cnc2ccccc21 | 102%
63 | Cc1ccc2oc(=O)cc(C3c4ccc([nH]4)C(c4cc(=O)oc5ccc(C)cc45)c4ccc([nH]4)C(c4cc(=O)oc5ccc(C)cc45)c4ccc([nH]4)C(c4cc(=O)oc5ccc(C)cc45)c4ccc3[nH]4)c2c1 (stereo not drawn) | -49.8% (active)
64 | CSc1ccc(-c2n[nH]nc2-c2cc3ccccc3s2)cc1 | 46.8%
65 | COC(=O)c1ccc(NC(=O)c2ccc(-c3cccc([N+](=O)[O-])c3)o2)cc1 | 98.9%
66 | O=C(N=Nc1c(O)[nH]c2ccccc12)c1cc(-c2ccccc2)on1 | 109%
67 | Cc1cc(N2CCCCC2)nc(NC2CCCC(Nc3ccnc4cc(Cl)ccc34)C2)n1 (stereo not drawn) | -67% (active)
68 | COc1cc(-c2nn(-c3ccc(C(=O)O)cc3)cc2C(=O)O)ccc1O | 70.3%
69 | COc1cccc(/C=N/NC(=O)c2ccccc2Nc2ccnc(C(F)(F)F)c2)c1O | 25.8%
70 | COc1cc(C(=O)Oc2ccccc2OC(=O)c2cc(OC)c(OC)c(OC)c2)cc(OC)c1OC | 94%
71 | CN1CCN(CCCOc2cccc3nc(Nc4cc(Cl)cc(Cl)c4)ccc23)CC1 | 65%
72 | COc1cccc(/C=C2\SC(=Nc3ccc(NC(C)=O)cc3)NC2=O)c1OC | 97.8%
73 | Cc1cc(N2CCN(c3ccnc4cc(Cl)ccc34)CC2)nc(NC2CCCCC2)n1 | 51.9%
74 | O=C(/C=C/C=C/c1ccc2c(c1)OCO2)N/N=C\c1ccc(O)cc1O | 27.3%
75 | N#C/C(=C\c1ccc(-c2cc(C(F)(F)F)ccc2Cl)o1)c1nc(-c2ccco2)cs1 | 114%
76 | CCc1nc(N)nc(N)c1C#CC(C)c1cc(-c2ccnc(C)c2)c2oc(C)nc2c1 (stereo not drawn) | 18.2%
77 | O=C1Nc2c(ccc(Cl)c2Cl)/C1=C\c1cc(C(F)(F)F)cc(C(F)(F)F)c1 | 14.9%
78 | COc1ccc(S(=O)(=O)N2CC3(COC3)C2)cc1NC(=O)c1[nH]c(C)c2c1CCCCC2=O | 73.3%
